Assay results reported in the supplement of paper PMC11006884.
Targets with a hit are over-represented here; the source holds about 6,500 in all. About 2% of all pairs of compound and target were hits. Values without a mark were called inactive.

Compound: COC(=O)C#Cc1ccccc1 [methyl 3-phenylpropiolate]
Experiment: log2 ratio of iodoacetamide-alkyne labeling of the cysteine site, DMSO over compound (competition); higher = stronger covalent engagement of the cysteine by the compound, active = 1 or more
Settings: 500 µM; treatment time 1 h; system: HEK293T cell lysate
In short: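 Three replicates, each with duplicate channels, were prepared from HEK293T lysate (2 mg/mL) treated with vehicle or electrophile at 500 µM for 1 h at ambient temperature. Iodoacetamide alkyne was then applied for 1 h, and samples were clicked to sCIP-TMT reagents, pooled, trypsin-digested overnight at 37 °C, enriched on streptavidin, acid-eluted and analysed on Orbitrap Eclipse LC-MS/MS with FAIMS, with FragPipe quantification. The log2 competition ratio per cysteine is the mean control-channel divided by the mean compound-channel reporter intensity. Cysteines quantified in only one replicate were left out.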

Sequence of UniProt Q13190 (Q13190 whole entry): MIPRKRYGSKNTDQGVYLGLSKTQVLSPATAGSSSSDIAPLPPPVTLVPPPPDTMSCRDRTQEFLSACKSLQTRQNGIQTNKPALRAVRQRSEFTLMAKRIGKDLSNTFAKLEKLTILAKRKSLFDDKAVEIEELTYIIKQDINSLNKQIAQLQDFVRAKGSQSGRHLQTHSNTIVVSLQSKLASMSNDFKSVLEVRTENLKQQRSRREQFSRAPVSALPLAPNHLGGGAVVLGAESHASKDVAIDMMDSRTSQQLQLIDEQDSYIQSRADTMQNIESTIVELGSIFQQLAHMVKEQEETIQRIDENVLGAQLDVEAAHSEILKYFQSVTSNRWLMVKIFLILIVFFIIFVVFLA
Sequence of UniProt P85037 (P85037 whole entry, looked up): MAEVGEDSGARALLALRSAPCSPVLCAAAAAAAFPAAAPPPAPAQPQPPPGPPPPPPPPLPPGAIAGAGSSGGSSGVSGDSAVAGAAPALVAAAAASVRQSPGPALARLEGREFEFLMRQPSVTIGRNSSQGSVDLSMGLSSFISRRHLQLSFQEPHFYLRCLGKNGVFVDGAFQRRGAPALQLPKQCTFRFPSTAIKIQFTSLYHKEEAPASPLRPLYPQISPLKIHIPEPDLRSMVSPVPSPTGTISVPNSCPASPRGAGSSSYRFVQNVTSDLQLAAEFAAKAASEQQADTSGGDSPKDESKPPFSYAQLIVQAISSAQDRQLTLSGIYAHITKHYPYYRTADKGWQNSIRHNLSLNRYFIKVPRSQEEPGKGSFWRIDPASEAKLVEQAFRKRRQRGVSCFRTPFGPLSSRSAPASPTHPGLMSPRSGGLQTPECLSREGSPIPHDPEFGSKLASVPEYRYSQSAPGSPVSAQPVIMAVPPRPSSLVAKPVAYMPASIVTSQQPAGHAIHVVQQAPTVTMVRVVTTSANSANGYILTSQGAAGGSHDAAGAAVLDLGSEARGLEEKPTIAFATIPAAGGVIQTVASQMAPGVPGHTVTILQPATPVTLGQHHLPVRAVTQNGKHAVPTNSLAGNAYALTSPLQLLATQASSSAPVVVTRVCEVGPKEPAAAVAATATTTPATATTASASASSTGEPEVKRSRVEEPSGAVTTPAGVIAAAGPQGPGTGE
Sequence of UniProt Q13330 (Q13330 whole entry, looked up): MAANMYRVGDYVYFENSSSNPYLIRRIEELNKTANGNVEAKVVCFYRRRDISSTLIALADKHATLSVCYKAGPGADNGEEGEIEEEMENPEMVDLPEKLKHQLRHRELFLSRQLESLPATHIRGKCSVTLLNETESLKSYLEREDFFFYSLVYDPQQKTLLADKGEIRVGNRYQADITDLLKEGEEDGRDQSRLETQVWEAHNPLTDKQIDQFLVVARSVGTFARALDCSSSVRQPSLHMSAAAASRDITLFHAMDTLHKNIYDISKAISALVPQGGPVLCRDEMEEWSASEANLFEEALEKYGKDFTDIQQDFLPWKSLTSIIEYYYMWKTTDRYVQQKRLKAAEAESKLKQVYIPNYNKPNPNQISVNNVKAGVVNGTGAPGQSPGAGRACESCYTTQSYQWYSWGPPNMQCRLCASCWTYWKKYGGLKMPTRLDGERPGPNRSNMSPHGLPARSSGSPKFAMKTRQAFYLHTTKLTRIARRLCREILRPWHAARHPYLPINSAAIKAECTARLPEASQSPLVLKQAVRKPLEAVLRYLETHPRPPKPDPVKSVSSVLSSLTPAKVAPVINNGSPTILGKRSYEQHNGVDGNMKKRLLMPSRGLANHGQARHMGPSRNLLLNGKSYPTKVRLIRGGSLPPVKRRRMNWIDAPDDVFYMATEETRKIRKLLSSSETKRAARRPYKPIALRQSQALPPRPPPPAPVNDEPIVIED
Sequence of UniProt Q00839 (Q00839 whole entry, looked up): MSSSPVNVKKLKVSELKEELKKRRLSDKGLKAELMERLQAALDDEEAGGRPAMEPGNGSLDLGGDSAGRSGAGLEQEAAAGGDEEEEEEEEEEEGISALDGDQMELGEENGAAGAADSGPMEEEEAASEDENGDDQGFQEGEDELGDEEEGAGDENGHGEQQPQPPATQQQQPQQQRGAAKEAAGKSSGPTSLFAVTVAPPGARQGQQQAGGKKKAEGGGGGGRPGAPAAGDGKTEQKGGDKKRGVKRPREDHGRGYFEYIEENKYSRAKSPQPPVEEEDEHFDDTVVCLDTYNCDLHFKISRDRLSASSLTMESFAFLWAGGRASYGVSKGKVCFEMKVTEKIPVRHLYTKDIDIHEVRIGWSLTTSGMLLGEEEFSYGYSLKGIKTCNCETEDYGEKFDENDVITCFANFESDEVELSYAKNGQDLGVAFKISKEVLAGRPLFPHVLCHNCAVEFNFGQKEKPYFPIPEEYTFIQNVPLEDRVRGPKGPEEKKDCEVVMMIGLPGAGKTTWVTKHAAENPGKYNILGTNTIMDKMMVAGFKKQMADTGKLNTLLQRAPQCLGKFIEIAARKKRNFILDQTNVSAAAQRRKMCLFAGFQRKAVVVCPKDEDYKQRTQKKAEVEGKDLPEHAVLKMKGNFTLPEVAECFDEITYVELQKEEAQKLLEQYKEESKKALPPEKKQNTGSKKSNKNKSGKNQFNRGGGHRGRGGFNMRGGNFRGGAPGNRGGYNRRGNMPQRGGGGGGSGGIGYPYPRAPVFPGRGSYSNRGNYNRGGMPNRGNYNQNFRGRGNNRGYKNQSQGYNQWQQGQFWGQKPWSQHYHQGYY
Sequence of UniProt Q14166 (Q14166 whole entry, looked up): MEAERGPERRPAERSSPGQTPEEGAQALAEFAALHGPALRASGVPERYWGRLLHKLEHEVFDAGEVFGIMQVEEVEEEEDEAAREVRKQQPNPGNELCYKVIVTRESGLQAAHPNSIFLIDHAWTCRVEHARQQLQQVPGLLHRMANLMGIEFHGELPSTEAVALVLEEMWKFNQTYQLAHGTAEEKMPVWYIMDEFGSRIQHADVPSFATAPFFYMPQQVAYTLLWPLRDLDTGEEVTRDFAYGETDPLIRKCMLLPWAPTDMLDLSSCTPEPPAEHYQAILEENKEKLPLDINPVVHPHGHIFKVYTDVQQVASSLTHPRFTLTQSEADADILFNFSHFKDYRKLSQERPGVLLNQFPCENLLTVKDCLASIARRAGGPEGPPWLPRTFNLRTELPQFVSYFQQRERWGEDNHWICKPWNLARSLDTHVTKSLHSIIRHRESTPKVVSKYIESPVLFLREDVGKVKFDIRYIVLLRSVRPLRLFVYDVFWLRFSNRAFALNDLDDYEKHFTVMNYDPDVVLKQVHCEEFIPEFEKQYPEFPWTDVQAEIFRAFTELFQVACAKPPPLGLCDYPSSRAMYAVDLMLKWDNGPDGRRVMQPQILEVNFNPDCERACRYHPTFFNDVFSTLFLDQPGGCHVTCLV
Sequence of UniProt Q06546 (Q06546 whole entry): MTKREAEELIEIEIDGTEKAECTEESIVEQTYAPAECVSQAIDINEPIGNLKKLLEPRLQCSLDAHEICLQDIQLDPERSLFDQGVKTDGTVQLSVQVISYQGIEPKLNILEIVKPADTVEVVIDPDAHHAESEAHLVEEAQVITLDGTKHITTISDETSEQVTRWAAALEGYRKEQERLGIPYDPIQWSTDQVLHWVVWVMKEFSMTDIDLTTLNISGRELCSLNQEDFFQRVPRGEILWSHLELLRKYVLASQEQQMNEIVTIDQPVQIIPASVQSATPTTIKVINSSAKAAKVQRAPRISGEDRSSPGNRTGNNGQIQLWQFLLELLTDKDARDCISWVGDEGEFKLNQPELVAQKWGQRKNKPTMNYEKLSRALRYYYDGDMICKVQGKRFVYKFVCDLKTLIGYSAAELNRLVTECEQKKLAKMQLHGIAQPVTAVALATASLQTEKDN
Sequence of UniProt P62633 (P62633 whole entry, looked up): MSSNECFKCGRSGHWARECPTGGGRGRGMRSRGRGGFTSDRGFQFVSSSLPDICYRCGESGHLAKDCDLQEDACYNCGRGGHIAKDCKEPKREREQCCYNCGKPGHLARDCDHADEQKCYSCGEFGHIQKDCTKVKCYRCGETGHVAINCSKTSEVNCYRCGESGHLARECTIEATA
Sequence of UniProt Q15417 (Q15417 whole entry, looked up): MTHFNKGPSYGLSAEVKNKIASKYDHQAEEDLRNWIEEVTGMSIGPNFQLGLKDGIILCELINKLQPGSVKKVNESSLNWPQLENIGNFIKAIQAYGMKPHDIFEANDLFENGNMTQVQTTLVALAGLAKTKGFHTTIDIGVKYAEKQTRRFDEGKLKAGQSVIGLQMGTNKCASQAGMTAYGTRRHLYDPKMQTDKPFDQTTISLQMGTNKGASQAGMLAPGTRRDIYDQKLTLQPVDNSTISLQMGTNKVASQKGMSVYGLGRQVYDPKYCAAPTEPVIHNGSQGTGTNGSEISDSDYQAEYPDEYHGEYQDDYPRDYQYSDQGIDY
Sequence of UniProt Q06587 (Q06587 whole entry, looked up): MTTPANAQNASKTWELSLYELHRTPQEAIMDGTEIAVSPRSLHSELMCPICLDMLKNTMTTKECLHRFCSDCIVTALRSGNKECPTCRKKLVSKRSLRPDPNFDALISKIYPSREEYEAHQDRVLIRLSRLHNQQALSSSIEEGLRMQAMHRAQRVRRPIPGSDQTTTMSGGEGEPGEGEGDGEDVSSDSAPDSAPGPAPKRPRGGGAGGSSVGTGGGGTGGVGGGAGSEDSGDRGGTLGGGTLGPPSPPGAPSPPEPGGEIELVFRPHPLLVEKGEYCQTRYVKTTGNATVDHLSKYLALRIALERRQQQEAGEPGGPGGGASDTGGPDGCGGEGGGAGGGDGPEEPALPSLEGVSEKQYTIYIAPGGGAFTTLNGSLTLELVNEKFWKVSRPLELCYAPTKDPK
Sequence of UniProt P53384 (P53384 whole entry, looked up): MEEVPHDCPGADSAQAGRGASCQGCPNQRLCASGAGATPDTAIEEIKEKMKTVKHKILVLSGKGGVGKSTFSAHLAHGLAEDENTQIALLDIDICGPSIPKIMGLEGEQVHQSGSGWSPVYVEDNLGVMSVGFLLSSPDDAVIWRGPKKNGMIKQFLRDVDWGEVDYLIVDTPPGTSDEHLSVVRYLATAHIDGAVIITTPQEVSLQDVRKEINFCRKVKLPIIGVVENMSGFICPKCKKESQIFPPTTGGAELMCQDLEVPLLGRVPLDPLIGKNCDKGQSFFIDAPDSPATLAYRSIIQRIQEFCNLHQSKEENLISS

| Target | log2 ratio of iodoacetamide-alkyne labeling |
| --- | --- |
| SAFB C404 (UniProt Q15424) | 1.14 (active) |
| GABPA C338 (UniProt Q06546) | 0.308 |
| RPL18 C134 (UniProt Q07020) | 0.213 |
| CASP8 C360 (UniProt Q14790) | 1.2 (active) |
| CDC20 C364 (UniProt Q12834) | 1.22 (active) |
| UniProt P83731_C6 | 0.668 |
| SEC24C C433 (UniProt P53992) | 1.1 (active) |
| UniProt P60842_C134 | 0.0481 |
| MTA1 C229 (UniProt Q13330) | 0.124 |
| UniProt Q13155_C23 | 1.24 (active) |
| STX5 C68 (UniProt Q13190) | 0.4 |
| NUP107 C78 (UniProt P57740) | 0.705 |
| SORD C45 (UniProt Q00796) | -0.0713 |
| CNN3 C173 (UniProt Q15417) | 1.01 (active) |
| UniProt P62306_C66 | 0.0671 |
| RRP12 C31 (UniProt Q5JTH9) | 1.26 (active) |
| UniProt P62244_C72 | 0.177 |
| TTLL12 C612 (UniProt Q14166) | 0.0779 |

| Target | log2 ratio of iodoacetamide-alkyne labeling |
| --- | --- |
| UniProt Q13247_C61 | -0.0753 |
| RING1 C69 (UniProt Q06587) | 0.171 |
| FOXK1 C665 (UniProt P85037) | 0.531 |
| DIP2A C6 (UniProt Q14689) | 1.75 (active) |
| UniProt Q13242_C138 | 0.112 |
| HNRNPU C497 (UniProt Q00839) | 0.211 |
| UniProt Q15365_C118 | 1.72 (active) |
| COASY C140 (UniProt Q13057) | 1.16 (active) |
| UniProt P55769_C30 | -0.0266 |
| UniProt Q3LXA3_C24 | 0.218 |
| NUBP1 C31 (UniProt P53384) | 0.626 |
| UniProt P78527_C3281 | 0.287 |
| PITRM1 C780 (UniProt Q5JRX3) | 0.31 |
| UniProt P78527_C1904 | 0.286 |
| CNBP C171 (UniProt P62633) | -0.0616 |
| UniProt Q15042_C873 | 0.165 |
| RRP12 C261 (UniProt Q5JTH9) | 0.53 |
| LGALS3BP C496 (UniProt Q08380) | 1.72 (active) |
